Data from PubChem BioAssay.
“And” between values parts separate entries of the source, which are not always exact repeats. Equal entries are not always repeated. The source made the active and inactive calls.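 How the source made its calls, unless noted: active means inhibition at or above 50% relative to wild type and mutant plate controls; inactive means inhibition below 50%.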

Columns and labels:
[1] = inhibitors of Chlamydomonas gravitaxis, primary screen, whole organism, Chlamydomonas reinhardtii, WT vs cilia-less mutant, absorbance, 96-well (AID 463189); conditions: OD600 absorbance, 2 days, at 10 µM, stronger effect = higher value;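 further: 0% = wild type cc124 cells in DMSO and 100% = ciliumless bld1 mutant cells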
[2] = inhibitors of E-selectin induction by TNFa, primary screen, imaging, HUVEC, immunofluorescence, MLSMR starter and 10KST1 sets (AID 487;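 active means visually confirmed hit in the image check and inhibition above 20%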;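 on inhibition: signal is fraction of cell area covered by stained E-selectin grains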;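 on nuclei count: 100% = median nuclei count of all wells on the same plate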); conditions: HUVEC TNFalpha-induced E-selectin immunofluorescence imaging, at 2 µM; inhibition: stronger effect = higher value; nuclei count: measured here: cell number, toxicity
[3] = DUSP6 inhibitors restoring Erk phosphorylation by chemical complementation, primary imaging in DUSP6-transfected HeLa (AID 609;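 active means compounds giving at least 50% inhibition in the cell-based MKP-3 phosphatase rescue imaging test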;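 on inhibition: phospho-Erk level distribution per well compared with pooled transfected vehicle control wells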); conditions: HeLa MKP-3 transfected, phospho-Erk imaging KS statistic, at 10 µM
[4] = molecular target: Dual specificity protein phosphatase 6 (Homo sapiens) (UniProt Q16828); assay: as above; conditions: HeLa MKP-3 transfected, phospho-Erk imaging KS statistic, at 10 µM, stronger effect = higher value
[5] = molecular target: Voltage-gated potassium channel subunit beta-2 (Rattus norvegicus) (UniProt P62483); assay: KvBeta enzyme negative modulators, primary screen, biochemical, NADPH fluorescence (AID 622;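 active means fluorescence slope higher than the sample average by over 3 SD, cut at about -0.22 in these data, passing the limit was not always enough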;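 further: slope of raw intensity against log time taken from 70 to 1610 s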); conditions: recombinant KvBeta, 4-cyanobenzaldehyde reduction, at 10 µM, stronger effect = higher value
[6] = molecular target: Voltage-gated potassium channel subunit beta-2 (Rattus norvegicus) (UniProt P62483); assay: KvBeta positive modulators, primary screen, biochemical, NADPH fluorescence (AID 623;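 active means NADPH fluorescence slope more negative than the mean of all samples by about 3 SD, 99.7% confidence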;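 further: fluorescence intensity change per second fitted from 20 to 320 s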); conditions: Recombinant KvBeta, NADPH fluorescence decrease slope, 10 min; at 10 µM; stronger effect = lower value
[7] = molecular target: Muscarinic acetylcholine receptor M4 (Homo sapiens) (UniProt P08173); assay: compounds altering M4/GIRK thallium flux, either direction, primary screen, M4 allosteric agonist project, cell-based, HEK293 M4/GIRK, BTC-AM (AID 625;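 active means fluorescence slope after compound addition differing from the mean of all tested samples at 99.7% confidence, mostly higher but some lower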;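 further: thallium influx through GIRK channels coupled to M4 in HEK293 cells with BTC-AM dye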); conditions: at 10 µM, actives lie on both sides
[8] = inhibitors of larval lipid processing in zebrafish, primary screen, whole organism, PED6 fluorescence, gall bladder and intestine (AID 686;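 active means a full or partial loss of lipid-probe fluorescence in the fish gall bladder, intestine or both, judged by eye; inactive means no fluorescence loss, or compound toxic to the fish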;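 further: larvae 5 to 7 days old with five fish per well; signal comes from phospholipase A2 cleavage of quenched PED6 carried via bile; overnight exposure to compound and PED6 before scoring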); conditions: Zebrafish larvae PED6 lipid processing, fluorescence scoring
[9] = inhibitors of mutant huntingtin aggregation, primary screen, imaging, exon1htt(103Q)mCFP cells, high-content imaging (AID 483;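 active means visual image review flags a hit and inhibition of aggregation exceeds 20%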;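 further: compound exposure lasted 3 days before fixation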;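 on nuclei count: percent of the per-plate median nuclei count of sample wells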); conditions: exon1htt(103Q)mCFP cell line, aggregate imaging, at 2 µM; inhibition of aggregation: stronger effect = higher value; nuclei count: measured here: cell count, toxicity
[10] = molecular target: Alpha-2C adrenergic receptor (Homo sapiens) (UniProt P18825); assay: modulators of alpha2C/GIRK thallium flux, primary screen, cell-based, HEK293 alpha2C/GIRK1/2 (AID 624;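 active means fluorescence slope after compound addition differing from the mean of all screened samples at 99.7% confidence, in either direction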;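 further: slope of fluorescence ratio to pre-addition baseline per second over 15 to 24 s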); conditions: thallium flux BTC fluorescence, at 10 µM, actives lie on both sides
[11] = inhibitors of Sendai virus-induced IRF3 signaling, primary screen, TLR/RLR signaling modifier project, cell-based, Sendai virus stimulus, luciferase, 10K MLSCN set (AID 602276;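 active means inhibition at or above 50% at 10 µM; inactive means inhibition below 50%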;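 further: firefly luciferase from ISG56 promoter only with Renilla not read in this screen; 0% = Sendai virus plus DMSO and 100% = medium plus DMSO without virus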); conditions: HEK293 RL24 IRF3 luciferase reporter, at 10 µM, stronger effect = higher value
[12] = inhibitors of poly I:C-induced TLR3 signaling, primary screen, cell-based, poly I:C stimulus, luciferase, 10K MLSCN set (AID 602277;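 active means inhibition of the reporter signal at or above 50%; inactive means inhibition below 50%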); conditions: HEK293-TLR3 RL24 IRF3 luciferase reporter, at 10 µM, stronger effect = higher value
[13] = measured here: cell density z-score
[14] = measured here: nuclear c-Myc green intensity z-score
[15] = measured here: nuclear pErk red intensity z-score, stronger effect = higher value

Dual specificity protein phosphatase 6 (Homo sapiens), sequence (Q16828 whole entry, looked up): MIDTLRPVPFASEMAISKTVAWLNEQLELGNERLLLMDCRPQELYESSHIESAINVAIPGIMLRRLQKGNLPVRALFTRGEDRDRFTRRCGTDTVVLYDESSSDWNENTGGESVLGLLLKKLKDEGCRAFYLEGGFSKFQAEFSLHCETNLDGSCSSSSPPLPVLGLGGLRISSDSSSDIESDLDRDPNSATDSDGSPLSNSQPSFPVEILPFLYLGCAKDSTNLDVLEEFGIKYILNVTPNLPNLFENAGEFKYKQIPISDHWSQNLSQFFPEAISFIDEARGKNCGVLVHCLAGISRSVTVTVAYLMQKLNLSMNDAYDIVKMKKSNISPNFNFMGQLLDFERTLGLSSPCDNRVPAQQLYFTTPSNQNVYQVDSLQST
Voltage-gated potassium channel subunit beta-2 (Rattus norvegicus), sequence (P62483 whole entry, looked up): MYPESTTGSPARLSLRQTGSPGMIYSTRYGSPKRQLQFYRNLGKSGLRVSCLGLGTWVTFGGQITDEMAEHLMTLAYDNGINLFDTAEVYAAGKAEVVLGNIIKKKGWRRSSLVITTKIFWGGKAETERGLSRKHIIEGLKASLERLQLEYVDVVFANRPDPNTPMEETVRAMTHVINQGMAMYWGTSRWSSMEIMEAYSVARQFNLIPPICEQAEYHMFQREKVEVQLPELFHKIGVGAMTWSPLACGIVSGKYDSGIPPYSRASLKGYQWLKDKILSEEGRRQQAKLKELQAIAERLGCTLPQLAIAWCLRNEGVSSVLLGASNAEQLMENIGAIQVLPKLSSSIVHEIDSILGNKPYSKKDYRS
Alpha-2C adrenergic receptor (Homo sapiens), sequence (P18825 whole entry, looked up): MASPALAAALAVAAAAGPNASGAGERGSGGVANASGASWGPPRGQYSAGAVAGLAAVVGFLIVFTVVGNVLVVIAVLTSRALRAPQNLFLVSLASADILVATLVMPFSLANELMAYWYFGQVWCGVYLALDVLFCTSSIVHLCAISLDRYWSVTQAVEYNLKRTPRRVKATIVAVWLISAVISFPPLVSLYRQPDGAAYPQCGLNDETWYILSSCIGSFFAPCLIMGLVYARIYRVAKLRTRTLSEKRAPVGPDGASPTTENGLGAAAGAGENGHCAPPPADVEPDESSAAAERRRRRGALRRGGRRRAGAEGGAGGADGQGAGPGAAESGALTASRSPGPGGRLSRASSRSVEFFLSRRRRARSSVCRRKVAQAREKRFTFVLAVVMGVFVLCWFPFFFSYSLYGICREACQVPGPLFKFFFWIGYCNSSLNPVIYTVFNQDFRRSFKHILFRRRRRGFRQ
Muscarinic acetylcholine receptor M4 (Homo sapiens), sequence (P08173 whole entry, looked up): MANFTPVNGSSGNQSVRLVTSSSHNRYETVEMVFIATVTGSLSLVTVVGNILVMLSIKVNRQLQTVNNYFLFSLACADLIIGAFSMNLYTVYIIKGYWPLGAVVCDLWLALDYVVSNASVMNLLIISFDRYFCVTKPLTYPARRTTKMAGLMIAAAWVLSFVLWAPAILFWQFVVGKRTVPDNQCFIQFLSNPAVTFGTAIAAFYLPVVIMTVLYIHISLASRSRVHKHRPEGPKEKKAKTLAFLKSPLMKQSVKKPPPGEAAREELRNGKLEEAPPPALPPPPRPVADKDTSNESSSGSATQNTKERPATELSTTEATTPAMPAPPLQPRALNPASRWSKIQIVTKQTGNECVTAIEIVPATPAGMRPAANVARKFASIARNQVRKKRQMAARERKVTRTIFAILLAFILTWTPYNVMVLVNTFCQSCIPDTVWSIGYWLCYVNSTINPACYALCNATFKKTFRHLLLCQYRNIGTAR

Structure (SMILES): CC(C)Oc1cccnc1N(C)C1CCN(Cc2ccccc2)CC1
- inhibition [1]: 54.9% (active)

Structure (SMILES): Cn1c(O)c(C(=O)c2ccccc2Cl)c(=O)n(C)c1=O
- inhibition [2]: 35.3% (inactive)
- nuclei count [2]: 79.3%
- z-score [3, 13]: -0.324
- z-score [3, 14]: 0.445
- z-score [3, 15]: 0.96
- inhibition [4]: 5.57% (inactive)
- fluorescence slope [5]: -0.47 (inactive)
- NADPH fluorescence slope [6]: -3.4e-05 (inactive)
- fluorescence slope [7]: 0.00543 (inactive)
- outcome [8]: inactive
- inhibition [1]: 9.5% (inactive)

Structure (SMILES): CC12NC(Cc3ccccc31)c1ccccc12 (stereo unspecified)
- inhibition [1]: 2.33% (inactive)

Structure (SMILES): C/C=C(/C)C(=O)O[C@H]1C(C)=C2[C@H]([C@@H]1OC(=O)CCCCCCC)[C@@](C)(OC(C)=O)C[C@H](OC(=O)CCC)[C@@]1(O)[C@H]2OC(=O)[C@@]1(C)O
- inhibition [1]: -1.82% (inactive)

Structure (SMILES): COc1ccc2c(c[n+](C)c3c4cc5c(cc4ccc23)OCO5)c1OC
- inhibition [1]: 47% (inactive)

Structure (SMILES): C[C@]12CCC(=O)C=C1CC[C@@H]1[C@@H]2CC[C@]2(C)C(=O)CC[C@@H]12
- inhibition of aggregation [9]: 16.3% (inactive)
- nuclei count [9]: 88.1%
- inhibition [2]: -105% (inactive)
- nuclei count [2]: 117%
- z-score [3, 13]: -1.04
- z-score [3, 14]: -1.5
- z-score [3, 15]: 2.67
- inhibition [4]: 11.3% (inactive)
- fluorescence slope [5]: -0.41 (inactive)
- NADPH fluorescence slope [6]: 2.5e-05 (inactive)
- slope [10]: 0.00365 (inactive)
- outcome [8]: inactive
- inhibition [1]: 3.25% (inactive) and 26.7% (inactive)
- inhibition [11]: 5% (inactive)
- inhibition [12]: 31.7% (inactive)

Structure (SMILES): CC[C@@H]1C(=O)OC[C@@H]1Cc1cncn1C
- inhibition of aggregation [9]: 8.3% (inactive) and -13.2% (inactive)
- nuclei count [9]: 112% and 101%
- inhibition [2]: -46.3% (inactive) and -64.9% (inactive)
- nuclei count [2]: 122% and 127%
- z-score ([3]; measured here: cell density z-score, cells stimulated with TPA for 15 min): 0.654 and -2.12
- z-score ([3]; measured here: nuclear c-Myc green intensity z-score, cells stimulated with TPA for 15 min): -1.14 and -0.253
- z-score ([3]; measured here: nuclear pErk red intensity z-score, stronger effect = higher value, cells stimulated with TPA for 15 min): 0.525 and 1.62
- inhibition [4]: 11.3% [cells stimulated with TPA for 15 min] (inactive) and 10.2% [cells stimulated with TPA for 15 min] (inactive)
- fluorescence slope [5]: -0.572 (inactive) and -0.488 (inactive)
- NADPH fluorescence slope [6]: 7.3e-06 (inactive) and -6e-05 (inactive)
- outcome [8]: inactive [screened at 20 µM (by protocol)]
- inhibition [11]: 18.4% (inactive) and -3.13% (inactive)
- inhibition [12]: 19% (inactive) and 27% (inactive)

Structure (SMILES): CCCCCCCCCCCCCC(=O)O[C@@H]1[C@@H](C)[C@@]2(O)[C@@H](C=C(CO)C[C@@]3(O)C(=O)C(C)=C[C@@H]23)C2C(C)(C)[C@@]21OC(C)=O (stereo partly specified)
- inhibition [1]: -13.4% (inactive)

Structure (SMILES): CN1CCN(c2ccc3ccccc3n2)CC1
- inhibition [1]: 23.3% (inactive)

Structure (SMILES): O=C(Cc1ccc(Cl)c(Cl)c1)N1CCCCC1CN1CCCC1 (stereo unspecified)
- inhibition [1]: 1.42% (inactive)

Structure (SMILES): C[C@]12CC[C@H](OS(=O)(=O)O)CC1=CC[C@@H]1[C@@H]2CC[C@]2(C)C(=O)CC[C@@H]12
- inhibition [1]: 6.73% (inactive)

Structure (SMILES): CC1OC1P(=O)(O)O (stereo unspecified)
- inhibition [1]: 0.291% (inactive)

Structure (SMILES): O=C1CC[C@@]2(O)[C@H]3Cc4ccc(O)c5c4[C@@]2(CCN3CC2CC2)[C@H]1O5
- inhibition [2]: -64.2% (inactive)
- nuclei count [2]: 120%
- z-score [3, 13]: 1.03
- z-score [3, 14]: 0.419
- z-score [3, 15]: 0.423
- inhibition [4]: 11.3% (inactive)
- fluorescence slope [5]: -0.463 (inactive)
- NADPH fluorescence slope [6]: -9.1e-06 (inactive)
- slope [10]: 0.0048 (inactive)
- outcome [8]: inactive
- inhibition [1]: 17.1% (inactive)
- inhibition [11]: 10.3% (inactive)
- inhibition [12]: 48.8% (inactive)

Structure (SMILES): c1ccc2c(c1)OCC(C1=NCCN1)O2 (stereo unspecified)
- inhibition of aggregation [9]: 2.2% (inactive)
- nuclei count [9]: 109%
- inhibition [2]: -66.1% (inactive)
- nuclei count [2]: 128%
- z-score [3, 13]: 0.816
- z-score [3, 14]: -0.0814
- z-score [3, 15]: 0.589
- inhibition [4]: 27.9% (inactive)
- fluorescence slope [5]: 0.111 (active)
- NADPH fluorescence slope [6]: -0.000173 (inactive)
- slope [10]: 0.0054 (inactive)
- outcome [8]: inactive
- inhibition [1]: -4.66% (inactive) and 22.4% (inactive)
- inhibition [11]: -8.86% (inactive)
- inhibition [12]: 10.1% (inactive)

Structure (SMILES): CN(C)[C@@H]1C(=O)C(C(N)=O)=C(O)[C@@]2(O)C(=O)C3=C(O)c4c(O)cccc4[C@@](C)(O)[C@H]3[C@H](O)[C@@H]12
- inhibition of aggregation [9]: 62.6% (active)
- nuclei count [9]: 102%
- inhibition [2]: -42.6% (inactive)
- nuclei count [2]: 123%
- z-score [3, 13]: 1.9
- z-score [3, 14]: -1.29
- z-score [3, 15]: -0.511
- inhibition [4]: 8% (inactive)
- fluorescence slope [5]: -0.459 (inactive)
- NADPH fluorescence slope [6]: -9.9e-05 (inactive)
- slope [10]: 0.00569 (inactive)
- outcome [8]: inactive
- inhibition [1]: 12% (inactive)
- inhibition [11]: -6.24% (inactive)
- inhibition [12]: 5.5% (inactive)

Structure (SMILES): CN1CCC(c2c[nH]c3ccc(O)cc23)CC1
- inhibition [1]: 4.07% (inactive)

Structure (SMILES): C=C(C)[C@H]1CN[C@H](C(=O)O)[C@H]1CC(=O)O
- inhibition [1]: -2.25% (inactive)

Structure (SMILES): S=C(NC1CCCCC1)N1CCC(c2cnc[nH]2)CC1
- inhibition [1]: 12.6% (inactive)

Structure (SMILES): CC(C)(C)c1o[nH]c(=O)c1CC(N)C(=O)O (stereo unspecified)
- inhibition [1]: 0.571% (inactive)

Structure (SMILES): C=CCN1CCc2cccc3c2[C@H]1Cc1ccc(O)c(O)c1-3
- inhibition [1]: 6.2% (inactive)
